C diff growth: C. difficile growth inhibition | growth activity, negative = inhibition, % at 16 µg/mL (by protocol) | 86,000 tested, 0.25% active | AID 1259249 | Clostridium difficile clinical isolate growth, OD600, 24 h; active compounds read low;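 active means mean growth activity at or below -80% and every replicate also at or below -80%; inconclusive means mean at or below -80% but some replicate above -80%; inactive means mean growth activity above -80%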;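 further: 0% = DMSO wells and -100% = levofloxacin 16 µg/mL wells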
Pf Dd2 inh: P. falciparum Dd2 growth inhibition; SYBR Green, 72 h; active compounds read low; activity change, % at 10 µM; 94,000 tested, 2.3% active; in the data active means activity change below about -80%; inconclusive means no clear call, values can overlap the other calls
T cruzi growth-1: inhibitors of T. cruzi proliferation. T. cruzi beta-gal in NIH3T3, GalScreen luminescence, 90 h. 77,000 tested, 5.9% active. inhibition, % at 8.34 µM;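 active means mean inhibition above about 93%, with at least 55% of replicates each passing it, limit read from the data, passing the limit was not always enough; inconclusive means only one of those two conditions holds; inactive means neither condition holds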
T cruzi growth-2: blocks T. cruzi growth in NIH3T3 host cells; shares compounds with T cruzi growth-1; T. cruzi beta-gal in NIH3T3, GalScreen luminescence, 90 h; inhibition, % at 8.35 µM; 5,600 tested, 72% active; AID 651739;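 active means mean replicate inhibition above about 95% and at least 55% of replicates individually reaching it, limit read from the data; inconclusive means only one of the two criteria is met; inactive means neither criterion is met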
T cruzi growth-3: inhibitors of T. cruzi proliferation; shares compounds with T cruzi growth-1; T. cruzi beta-gal in NIH3T3, GalScreen luminescence, 90 h; inhibition, % at 2.09 µM; 5,600 tested, 21% active; AID 651740;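 active means mean inhibition above about 95%, with at least 55% of replicates also reaching it, limit read from the data; inconclusive means meets just one of the two conditions; inactive means meets neither condition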;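 further: plate controls were neutral control median for no effect and positive control median for full effect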
NIH3T3 tox: NIH/3T3 (mouse) viability loss; shares compounds with T cruzi growth-1; NIH/3T3 viability, CellTiter-Glo ATP luminescence, 90 h; cytotoxicity (signal decrease), % at 8.35 µM; 5,600 tested, 14% active;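 active means mean signal decrease across replicates above about 35% based on untreated-well scatter, with enough replicates individually passing, limit read from the data; inconclusive means no rule stated though some were filed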;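 further: 0% = median of neutral control wells and 100% = median of positive control wells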
NIH3T3 tox 2: NIH/3T3 (mouse) viability loss; inhibition, % at 24.9 µM; 5,600 tested, 56% active; NIH/3T3 viability, CellTiter-Glo ATP luminescence, 90 h; shares compounds with T cruzi growth-1;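 active means mean loss of cell viability signal at or above a set limit, and enough replicates individually reaching it; inconclusive means meets only the mean limit or only the replicate share; inactive means meets neither condition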;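 further: 0% = median of neutral control wells and 100% = median of positive control wells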
* = called active by the depositor; ? = inconclusive; · = no result shown. An excerpt weighted towards active compounds, which were near 6.8% of everything screened.

SMILES | C diff growth | Pf Dd2 inh | T cruzi growth-1 | T cruzi growth-2 | T cruzi growth-3 | NIH3T3 tox | NIH3T3 tox 2
COc1ccc2c3c([nH]c2c1)[C@@H](CO)N(C(=O)Nc1ccc(F)cc1)CC31CN(Cc2ccc(F)cc2)C1 | 2 | -67 | · | · | · | · | ·
COc1cccc(C(=O)Nc2ccc3c(c2)C(=O)N(C)[C@H]2CC[C@@H](CC(=O)NCc4ccc(F)cc4)O[C@H]2CO3)c1 | -2 | -36 | 97* | 105* | 16 | 51* | 50*
C[C@@H]1CN([C@@H](C)CO)C(=O)c2cc(NC(=O)C3CC3)ccc2O[C@@H]1CN(C)CC1CCCCC1 | 9 | -12 | -23 | · | · | · | ·
C/C=C/c1ccc([C@H]2[C@@H](CO)N(C(=O)CC)C23CN(S(=O)(=O)CC)C3)cc1 | -5 | -9 | · | · | · | · | ·
COc1ccc(NC(=O)Nc2ccc3c(c2)C(=O)N([C@@H](C)CO)C[C@@H](C)[C@H](CN(C)C(=O)Nc2ccc(F)cc2)OCCCC[C@H](C)O3)cc1 | -2 | -4 | · | · | · | · | ·
CC(C)NC(=O)N1[C@H](CO)[C@H](c2ccc(C#CC3CCCCC3)cc2)[C@@H]1C#N | -5 | -32 | 107* | 98* | 116* | 30 | 54*
O=C(c1cccc(F)c1)N1CC[C@@H]2[C@@H](CO)Nc3ccc(-c4cccc(F)c4)cc3[C@@H]21 | 79 | -20 | 16 | · | · | · | ·
CC(=O)N(C)C[C@H]1Oc2ncc(-c3ccc(C#N)cc3)cc2C(=O)N([C@@H](C)CO)C[C@H]1C | 0 | 20 | 11 | · | · | · | ·
CC(C)NC(=O)Nc1ccc2c(c1)C(=O)N([C@@H](C)CO)C[C@H](C)[C@H](CN(C)Cc1ccc3c(c1)OCO3)OCCCC[C@@H](C)O2 | 5 | -33 | 28 | · | · | · | ·
CCC(=O)N1CC(=O)N2[C@H](CO)[C@H](c3ccc(-c4cccnc4)cc3)[C@H]2C1 | -3 | 1 | · | · | · | · | ·
COc1ccc2c3c([nH]c2c1)[C@H](CO)N(C(=O)Nc1ccccc1F)CC31CCN(C(C)=O)CC1 | -8 | -55 | · | · | · | · | ·
C[C@H]1CCCCO[C@H](CN(C)Cc2ccc3c(c2)OCO3)[C@@H](C)CN([C@@H](C)CO)C(=O)c2cc(NC(=O)Nc3ccc(C(F)(F)F)cc3)ccc2O1 | -67 | -29 | ? | 87 | 106* | 91* | 103*
COc1ccc(CN(C)C[C@@H]2Oc3ccc(NC(=O)CCN4CCOCC4)cc3CC(=O)N([C@H](C)CO)C[C@H]2C)cc1 | -1 | -32 | 14 | · | · | · | ·
C[C@H](CO)N1C[C@H](C)[C@H](CN(C)C(=O)Nc2ccc(F)cc2)OCCCC[C@H](C)Oc2ccc(NC(=O)Cc3ccccc3)cc2C1=O | -1 | 4 | 104* | 101* | 40 | -21 | 6
COc1ccc(C#Cc2ccc([C@H]3[C@@H](CO)N4CCCCN(C(=O)c5ccncc5)C[C@H]34)cc2)cc1 | -14 | -51 | 101* | 102* | 63 | 26 | 106*
C[C@@H]1CCCCO[C@@H](CN(C)S(=O)(=O)c2cccs2)[C@@H](C)CN([C@H](C)CO)C(=O)c2cc(NC(=O)Nc3ccc(C(F)(F)F)cc3)ccc2O1 | -4 | -67 | 18 | · | · | · | ·
COc1ccccc1C(=O)Nc1ccc2c(c1)C(=O)N(C)[C@H]1CC[C@H](CC(=O)Nc3cccc(C(C)C)c3)O[C@@H]1CO2 | -9 | · | ? | 106* | 68 | 30 | 23
C[C@H](CO)N1C[C@H](C)[C@H](CN(C)Cc2ccncc2)Oc2cc(-c3cccnc3)ccc2S1(=O)=O | -2 | 21 | 67 | · | · | · | ·
C[C@H]1CN([C@@H](C)CO)S(=O)(=O)c2ccc(-c3ccccc3)cc2O[C@@H]1CN(C)C(=O)C1CCCCC1 | 11 | -40 | 86 | · | · | · | ·
CO[C@@H]1CN(C)C(=O)c2ccc(NC(C)=O)cc2OC[C@@H](C)N(Cc2ccccc2C(=O)O)C[C@H]1C | 2 | 29 | -36 | · | · | · | ·
Cc1ccc(CN2CC(=O)N3[C@@H](CO)[C@H](c4ccc(-c5cccnc5)cc4)[C@@H]3C2)cc1 | -10 | -9 | · | · | · | · | ·
COc1ccc(S(=O)(=O)N(C)C[C@@H]2OCCCC[C@@H](C)Oc3ccc(NC(=O)NC4CCCCC4)cc3C(=O)N([C@@H](C)CO)C[C@@H]2C)cc1 | 9 | ? | 86 | · | · | · | ·
CC(=O)N(C)C[C@H]1Oc2cc(-c3cccc(C#N)c3)ccc2S(=O)(=O)N([C@@H](C)CO)C[C@@H]1C | -2 | 25 | 36 | · | · | · | ·
C[C@@H]1CN([C@H](C)CO)C(=O)c2cc(NC(=O)Nc3ccc(F)cc3)ccc2O[C@@H](C)CCCCO[C@@H]1CN(C)C(=O)NC1CCCCC1 | 13 | -72 | 55 | · | · | · | ·
O=C(c1ccncc1)N1CCCCN2[C@H](C1)[C@@H](c1ccc(C#Cc3ccccn3)cc1)[C@@H]2CO | 1 | 15 | 108* | 105* | 13 | 3 | 5
SMILES | C diff growth | Pf Dd2 inh | T cruzi growth-1 | T cruzi growth-2 | T cruzi growth-3 | NIH3T3 tox | NIH3T3 tox 2
CCC(=O)N[C@@H]1CC[C@@H](CCn2cc(C3CC3)nn2)O[C@H]1CO | 0 | 13 | · | · | · | · | ·
Cc1ccccc1S(=O)(=O)N(C)C[C@H]1OCc2ccccc2-c2c(n(C)c3ccccc23)C(=O)N([C@H](C)CO)C[C@@H]1C | · | -64 | ? | 96* | 56 | -17 | 24*
C[C@H](CO)N1C[C@H](C)[C@@H](CN(C)Cc2ccc(C(=O)Nc3ccccc3N)cc2)Oc2c(NC(=O)c3nc4ccccc4s3)cccc2C1=O | · | -89* | 106* | 108* | 85 | -31 | 11
COc1ccc(NC(=O)Nc2ccc3c(c2)C(=O)N([C@H](C)CO)C[C@@H](C)[C@@H](CN(C)CC2CCCCC2)O3)cc1 | 0 | 14 | 22 | · | · | · | ·
CCCN(C)C[C@H]1Oc2cc(C#Cc3cccc(F)c3)ccc2S(=O)(=O)N([C@H](C)CO)C[C@@H]1C | 12 | · | 110* | 112* | 56 | 1 | 104*
C[C@@H]1CCCCO[C@H](CN(C)Cc2ccncc2)[C@@H](C)CN([C@H](C)CO)C(=O)c2cc(NC(=O)Nc3ccccc3)ccc2O1 | -2 | -34 | 22 | · | · | · | ·
CC(C)NC(=O)N(C)C[C@@H]1Oc2ccc(NS(=O)(=O)c3ccc(F)cc3)cc2C(=O)N([C@H](C)CO)C[C@H]1C | 8 | 22 | -10 | · | · | · | ·
Cc1cccc(-c2ccc([C@@H]3[C@H](CO)N4CCCCN(C(=O)c5cccnc5)C[C@@H]34)cc2)c1 | 4 | 18 | 105* | 66 | 6 | 23 | 36*
CCCC(=O)Nc1ccc2c(c1)C(=O)N(C)C[C@H](OC)[C@H](C)CN(C(=O)C1CCCC1)[C@@H](C)CO2 | 3 | 2 | -12 | · | · | · | ·
COCC(=O)N(C)C[C@@H]1Oc2cc(C#Cc3ccccc3)ccc2S(=O)(=O)N([C@@H](C)CO)C[C@H]1C | -17 | -75 | ? | 60 | 34 | -6 | 21
CC(C)CC#Cc1ccc2c(c1)O[C@@H](CN(C)C(=O)c1ccccc1F)[C@H](C)CN([C@@H](C)CO)S2(=O)=O | 4 | -82* | 105* | 106* | 106* | ? | 106*
CNC(=O)C[C@@H]1CC[C@H]2[C@@H](COC[C@H](O)CN2S(=O)(=O)c2ccccc2Cl)O1 | -6 | 14 | · | · | · | · | ·

Screens deposited in PubChem by Broad Institute.
